Assays:
Test in all cases: log2 ratio of Biotin-Ahx-Ub-VS probe labelling (fragment/DMSO); higher = less target engagement (more negative = stronger competition), active = hit call of the paper (q ≤ 0.05, log2 ratio ≤ -1)
Details in all cases: compound concentration: 200 uM; treatment time: 3 h
USP19 = target: T1, USP19 (UniProt O94966)
T1 sequence (whole entry): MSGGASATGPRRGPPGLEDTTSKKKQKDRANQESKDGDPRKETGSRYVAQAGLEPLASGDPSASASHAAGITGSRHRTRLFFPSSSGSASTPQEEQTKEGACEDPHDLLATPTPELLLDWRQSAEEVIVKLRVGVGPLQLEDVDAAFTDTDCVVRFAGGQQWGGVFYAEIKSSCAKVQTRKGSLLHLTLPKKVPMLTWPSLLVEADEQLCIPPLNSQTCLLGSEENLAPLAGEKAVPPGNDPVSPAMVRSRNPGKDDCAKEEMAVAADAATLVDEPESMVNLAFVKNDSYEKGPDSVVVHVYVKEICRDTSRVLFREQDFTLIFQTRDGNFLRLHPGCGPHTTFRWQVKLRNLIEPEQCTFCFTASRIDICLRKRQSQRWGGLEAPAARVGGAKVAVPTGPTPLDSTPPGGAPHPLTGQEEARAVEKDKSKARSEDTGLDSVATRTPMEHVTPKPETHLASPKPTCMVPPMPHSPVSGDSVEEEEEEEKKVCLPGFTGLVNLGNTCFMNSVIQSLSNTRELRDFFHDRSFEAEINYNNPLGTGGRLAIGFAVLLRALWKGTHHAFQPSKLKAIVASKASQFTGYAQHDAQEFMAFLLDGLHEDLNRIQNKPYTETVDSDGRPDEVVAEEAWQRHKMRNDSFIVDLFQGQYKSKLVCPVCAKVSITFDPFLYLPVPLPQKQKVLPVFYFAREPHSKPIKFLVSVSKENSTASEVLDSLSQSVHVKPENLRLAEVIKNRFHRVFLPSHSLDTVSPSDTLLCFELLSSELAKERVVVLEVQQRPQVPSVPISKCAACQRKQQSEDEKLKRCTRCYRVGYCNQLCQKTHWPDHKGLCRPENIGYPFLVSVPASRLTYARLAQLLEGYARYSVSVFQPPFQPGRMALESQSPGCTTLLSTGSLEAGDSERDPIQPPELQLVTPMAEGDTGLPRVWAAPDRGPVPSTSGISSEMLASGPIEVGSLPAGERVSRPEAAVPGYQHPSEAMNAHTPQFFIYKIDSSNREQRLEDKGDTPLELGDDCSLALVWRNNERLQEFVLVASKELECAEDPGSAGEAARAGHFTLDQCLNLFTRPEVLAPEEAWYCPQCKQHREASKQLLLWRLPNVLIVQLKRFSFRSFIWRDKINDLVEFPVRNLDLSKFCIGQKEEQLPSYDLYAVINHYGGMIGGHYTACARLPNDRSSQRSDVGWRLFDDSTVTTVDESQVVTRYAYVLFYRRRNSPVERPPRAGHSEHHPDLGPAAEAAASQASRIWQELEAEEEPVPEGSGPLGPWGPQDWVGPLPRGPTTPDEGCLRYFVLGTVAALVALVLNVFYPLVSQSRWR
In short: (§1)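 Values give the average log2 ratio of fragment to vehicle, assessed by unpaired t-test on global-median-normalised Spectronaut label-free quantities. Proteins needed ≥2 unique peptides. HEK293T lysate (495 µg per sample) was treated in triplicate with fragment at 200 µM or vehicle for 3 h and then with Biotin-Ahx-Ub-VS at 0.5 µM final for 1 h. Labelled DUBs were NeutrAvidin-enriched, digested and run by diaPASEF LC-MS/MS.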

USP22 = target: T2, USP22 (UniProt Q9UPT9)
T2 sequence (whole entry): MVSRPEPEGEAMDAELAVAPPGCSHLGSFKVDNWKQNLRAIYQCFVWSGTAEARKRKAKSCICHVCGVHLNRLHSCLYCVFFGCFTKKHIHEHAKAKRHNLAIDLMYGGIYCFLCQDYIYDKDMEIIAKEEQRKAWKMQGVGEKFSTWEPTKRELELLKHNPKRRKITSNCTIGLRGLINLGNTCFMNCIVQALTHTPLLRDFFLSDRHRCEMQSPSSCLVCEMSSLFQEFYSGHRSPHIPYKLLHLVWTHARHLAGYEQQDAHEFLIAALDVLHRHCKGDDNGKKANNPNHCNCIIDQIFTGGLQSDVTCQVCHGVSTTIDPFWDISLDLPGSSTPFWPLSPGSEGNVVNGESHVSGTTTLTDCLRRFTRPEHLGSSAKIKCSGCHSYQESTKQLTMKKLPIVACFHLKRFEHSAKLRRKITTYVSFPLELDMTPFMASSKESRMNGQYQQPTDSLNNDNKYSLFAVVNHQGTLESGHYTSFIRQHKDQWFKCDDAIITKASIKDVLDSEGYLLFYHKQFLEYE
In short: as §1

USP24 = USP24 (UniProt Q9UPU5)
In short: as §1

USP25 = target: T3, USP25 (UniProt Q9UHP3)
T3 sequence (whole entry): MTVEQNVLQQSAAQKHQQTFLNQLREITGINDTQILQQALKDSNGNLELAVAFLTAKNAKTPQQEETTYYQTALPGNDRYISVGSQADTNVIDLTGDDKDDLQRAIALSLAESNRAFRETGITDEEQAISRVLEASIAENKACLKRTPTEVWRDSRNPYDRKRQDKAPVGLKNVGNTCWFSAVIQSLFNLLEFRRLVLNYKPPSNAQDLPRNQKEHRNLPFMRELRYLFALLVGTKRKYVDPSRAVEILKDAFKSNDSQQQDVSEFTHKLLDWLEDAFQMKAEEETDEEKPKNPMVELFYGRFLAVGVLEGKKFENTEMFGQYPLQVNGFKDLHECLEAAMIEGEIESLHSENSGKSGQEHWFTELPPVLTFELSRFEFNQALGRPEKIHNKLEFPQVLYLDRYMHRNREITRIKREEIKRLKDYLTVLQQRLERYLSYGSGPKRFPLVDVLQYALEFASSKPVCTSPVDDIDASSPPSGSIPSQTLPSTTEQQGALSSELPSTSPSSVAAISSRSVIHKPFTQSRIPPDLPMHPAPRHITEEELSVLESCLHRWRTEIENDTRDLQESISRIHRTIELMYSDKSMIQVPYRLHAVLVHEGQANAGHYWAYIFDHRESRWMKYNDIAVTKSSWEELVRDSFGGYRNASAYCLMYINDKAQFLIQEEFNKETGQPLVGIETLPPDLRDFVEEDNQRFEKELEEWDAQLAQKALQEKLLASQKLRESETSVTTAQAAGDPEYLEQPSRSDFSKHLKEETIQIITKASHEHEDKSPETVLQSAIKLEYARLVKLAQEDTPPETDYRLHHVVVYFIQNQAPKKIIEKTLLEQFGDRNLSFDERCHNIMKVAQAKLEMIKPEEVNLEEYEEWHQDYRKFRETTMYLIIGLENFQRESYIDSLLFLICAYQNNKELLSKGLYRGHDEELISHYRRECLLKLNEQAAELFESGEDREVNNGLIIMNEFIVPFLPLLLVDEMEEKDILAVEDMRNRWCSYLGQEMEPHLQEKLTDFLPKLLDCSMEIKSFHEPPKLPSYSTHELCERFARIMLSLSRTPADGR
In short: as §1

USP28 = target: T4, USP28 (UniProt Q96RU2)
T4 sequence (whole entry): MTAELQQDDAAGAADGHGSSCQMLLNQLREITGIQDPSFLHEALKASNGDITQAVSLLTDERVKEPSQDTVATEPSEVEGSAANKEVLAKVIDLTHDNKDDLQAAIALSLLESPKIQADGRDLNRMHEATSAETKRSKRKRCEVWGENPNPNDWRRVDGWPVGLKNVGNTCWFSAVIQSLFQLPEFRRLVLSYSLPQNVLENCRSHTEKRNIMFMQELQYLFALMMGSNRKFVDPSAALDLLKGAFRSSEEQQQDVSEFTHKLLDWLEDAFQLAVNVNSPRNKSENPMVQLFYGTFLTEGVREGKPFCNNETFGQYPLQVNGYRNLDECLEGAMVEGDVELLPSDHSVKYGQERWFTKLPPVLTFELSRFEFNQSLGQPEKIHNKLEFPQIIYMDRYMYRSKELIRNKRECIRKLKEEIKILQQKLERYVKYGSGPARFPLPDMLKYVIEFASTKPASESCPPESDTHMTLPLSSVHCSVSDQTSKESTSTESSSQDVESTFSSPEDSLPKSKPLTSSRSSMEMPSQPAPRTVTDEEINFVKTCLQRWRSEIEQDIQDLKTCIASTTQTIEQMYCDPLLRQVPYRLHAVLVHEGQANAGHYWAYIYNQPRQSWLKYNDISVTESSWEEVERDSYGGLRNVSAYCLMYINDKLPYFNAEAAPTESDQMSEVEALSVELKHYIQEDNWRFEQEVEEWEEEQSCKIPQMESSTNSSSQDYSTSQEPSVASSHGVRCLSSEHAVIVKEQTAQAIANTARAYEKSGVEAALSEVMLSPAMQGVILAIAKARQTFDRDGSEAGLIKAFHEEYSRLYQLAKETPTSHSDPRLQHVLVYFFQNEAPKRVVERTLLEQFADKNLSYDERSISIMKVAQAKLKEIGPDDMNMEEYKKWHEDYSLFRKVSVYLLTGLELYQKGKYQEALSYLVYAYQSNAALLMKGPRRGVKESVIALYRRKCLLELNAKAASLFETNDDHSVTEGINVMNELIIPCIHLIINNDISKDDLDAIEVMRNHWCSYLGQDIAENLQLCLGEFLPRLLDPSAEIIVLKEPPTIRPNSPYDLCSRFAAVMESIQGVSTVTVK
In short: as §1

Measured: log2 ratio of Biotin-Ahx-Ub-VS probe labelling

Sequence of USP24 (Q9UPU5 whole entry): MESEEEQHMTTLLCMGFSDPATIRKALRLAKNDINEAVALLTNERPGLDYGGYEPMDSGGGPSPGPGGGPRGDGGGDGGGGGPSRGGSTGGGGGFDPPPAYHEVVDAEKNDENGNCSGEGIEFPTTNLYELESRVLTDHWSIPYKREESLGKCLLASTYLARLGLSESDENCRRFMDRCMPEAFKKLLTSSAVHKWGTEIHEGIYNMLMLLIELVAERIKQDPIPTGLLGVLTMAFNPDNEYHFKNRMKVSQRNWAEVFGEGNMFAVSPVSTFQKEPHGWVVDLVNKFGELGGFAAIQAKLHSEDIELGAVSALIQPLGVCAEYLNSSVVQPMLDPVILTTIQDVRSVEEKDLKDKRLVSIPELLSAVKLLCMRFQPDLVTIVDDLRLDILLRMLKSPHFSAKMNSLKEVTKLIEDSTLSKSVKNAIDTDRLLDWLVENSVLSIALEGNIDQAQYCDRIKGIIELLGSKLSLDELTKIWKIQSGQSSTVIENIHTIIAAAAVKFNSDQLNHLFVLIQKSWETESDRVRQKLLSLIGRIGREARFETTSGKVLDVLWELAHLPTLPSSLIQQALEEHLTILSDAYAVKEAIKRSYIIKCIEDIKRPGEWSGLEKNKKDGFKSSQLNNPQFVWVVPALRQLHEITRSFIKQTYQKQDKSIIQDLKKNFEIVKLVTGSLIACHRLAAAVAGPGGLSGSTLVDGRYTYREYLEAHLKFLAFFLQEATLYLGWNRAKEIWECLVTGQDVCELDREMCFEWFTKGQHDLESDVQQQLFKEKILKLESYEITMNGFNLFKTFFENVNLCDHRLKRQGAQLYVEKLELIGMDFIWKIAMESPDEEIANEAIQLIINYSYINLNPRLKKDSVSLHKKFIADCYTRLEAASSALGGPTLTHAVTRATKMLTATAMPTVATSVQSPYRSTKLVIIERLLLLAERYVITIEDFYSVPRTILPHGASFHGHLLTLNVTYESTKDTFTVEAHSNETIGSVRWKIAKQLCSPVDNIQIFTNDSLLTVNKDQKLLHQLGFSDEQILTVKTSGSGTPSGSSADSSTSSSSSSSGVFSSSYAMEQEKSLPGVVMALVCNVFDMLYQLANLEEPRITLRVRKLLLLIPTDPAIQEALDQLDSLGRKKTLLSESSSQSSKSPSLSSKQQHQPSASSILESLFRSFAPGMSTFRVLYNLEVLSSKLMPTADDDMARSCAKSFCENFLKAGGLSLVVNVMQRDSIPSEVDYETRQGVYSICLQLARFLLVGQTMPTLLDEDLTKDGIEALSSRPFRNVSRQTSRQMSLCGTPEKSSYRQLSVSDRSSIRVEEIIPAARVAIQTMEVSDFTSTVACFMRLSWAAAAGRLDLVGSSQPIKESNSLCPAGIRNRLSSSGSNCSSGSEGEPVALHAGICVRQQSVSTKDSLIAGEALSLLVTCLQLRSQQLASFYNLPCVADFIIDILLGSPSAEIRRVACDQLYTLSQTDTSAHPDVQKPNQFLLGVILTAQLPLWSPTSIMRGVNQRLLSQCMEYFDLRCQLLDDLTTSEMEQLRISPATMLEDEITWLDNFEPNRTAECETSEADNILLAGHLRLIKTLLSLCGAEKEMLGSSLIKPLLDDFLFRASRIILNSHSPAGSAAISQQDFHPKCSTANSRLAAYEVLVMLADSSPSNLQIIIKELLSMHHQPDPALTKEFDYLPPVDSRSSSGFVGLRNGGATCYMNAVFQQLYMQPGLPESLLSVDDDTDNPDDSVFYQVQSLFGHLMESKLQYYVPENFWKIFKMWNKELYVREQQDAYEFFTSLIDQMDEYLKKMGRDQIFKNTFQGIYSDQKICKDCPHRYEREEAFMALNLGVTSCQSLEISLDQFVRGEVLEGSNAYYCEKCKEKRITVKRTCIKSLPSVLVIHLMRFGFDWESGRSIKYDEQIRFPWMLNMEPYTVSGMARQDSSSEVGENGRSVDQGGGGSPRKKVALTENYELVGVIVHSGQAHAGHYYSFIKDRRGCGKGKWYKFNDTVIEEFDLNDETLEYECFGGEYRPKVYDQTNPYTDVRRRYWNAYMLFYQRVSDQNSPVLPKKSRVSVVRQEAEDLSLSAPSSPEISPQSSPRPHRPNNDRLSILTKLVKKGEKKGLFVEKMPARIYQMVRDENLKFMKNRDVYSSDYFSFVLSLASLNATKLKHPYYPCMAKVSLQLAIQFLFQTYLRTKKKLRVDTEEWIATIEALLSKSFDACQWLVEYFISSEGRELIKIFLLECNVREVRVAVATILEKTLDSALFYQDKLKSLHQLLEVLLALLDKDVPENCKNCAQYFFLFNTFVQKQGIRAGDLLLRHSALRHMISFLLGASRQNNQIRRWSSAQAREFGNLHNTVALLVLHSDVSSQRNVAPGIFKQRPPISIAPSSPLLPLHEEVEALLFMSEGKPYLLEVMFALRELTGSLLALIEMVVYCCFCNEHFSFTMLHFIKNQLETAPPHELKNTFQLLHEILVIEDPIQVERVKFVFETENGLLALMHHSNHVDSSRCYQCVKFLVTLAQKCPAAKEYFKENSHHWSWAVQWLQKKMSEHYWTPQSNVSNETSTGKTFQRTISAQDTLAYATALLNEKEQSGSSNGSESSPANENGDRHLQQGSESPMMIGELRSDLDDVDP

CN(CCC(O)c1ccc(Br)cc1)C(=O)CCl (stereo not given)
inactive: USP19 -0.439 | USP22 -0.43 | USP24 -0.901 | USP25 -0.071 | USP28 -0.457

Reference: the supplement of paper PMC11732987, “Enantioselective OTUD7B fragment discovery through chemoproteomics screening and high-throughput optimisation” (Communications Chemistry, 2025)
